Screening results as filed in PubChem BioAssay.
Hits are enriched below; roughly 7.8% of the tested compounds scored in any of these assays.
VACV Venus inh = inhibitors of vaccinia virus (Venus reporter). Vaccinia virus Venus reporter expression, fluorescence. Potency, µM (titrated, usually from 36.5 µM), inactives show at the top dose activity change, negative = inhibition, actives largely listed as inhibitors. 0.46% of 330,000 active. AID 720580; calls by dose curve; tested in A549 cells; also: potency is read from the fitted curve at half-maximal effect; nearly all actives have a fitted effect of over 30% in size
LASV entry inh = inhibitors of Lassa virus binding or cell entry; Lassa virus pseudotype entry inhibition, cell reporter; Potency, µM (series often up to 37.9 µM), for inactives: top-dose activity change, negative = inhibition, actives largely listed as inhibitors; 1.2% of 300,000 active; calls by dose curve; tested in HEK293 cells; also: potency is read from the fitted curve at half-maximal effect; nearly all actives have a fitted effect of over 50% in size
HCMV inh = human cytomegalovirus inhibition; HFF cells, HCMV-luciferase reporter, 72 h; active compounds read low; activity change, negative = inhibition, % at 57.5 µM; 4.5% of 410,000 active; in the data active = activity change below about -60%; inconclusive = no clear call, values can overlap the other calls; inactive = above about -39%
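Inhibition of viral replication was scored as loss of reporter luminescence in HFFs infected with HCMV-luciferase (MOI 1 PFU/cell) for 72 h; compounds tested at 2 doses, normalized to buffer and Salinomycin controls.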
HCV inhibitor = inhibitors of hepatitis C virus infection | Huh7.5.1 HCVcc-Cre infection, luciferase reporter, 44 h | Potency, µM (highest dose often 41.8 µM), inactives show at the highest dose activity change, negative = inhibition, usual class: inhibitors | 3.4% of 340,000 active | AID 651820; active = well fitted inhibition curve with a large enough effect; inconclusive = small, poorly fitted or top-dose-only effect, or another doubt; inactive = no such curve, though single readings can be large or run the other way; also: potency is read from the fitted curve at half-maximal effect
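Seed cells (1,000/well) for 4 h; treat with compound and infect with HCVcc-Cre, moi about 0.5. Incubate 44 h, then detect luciferase activity.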
Marburg entry inh = inhibitors of Marburg virus binding or cell entry | Marburg virus pseudotyped entry inhibition, cell reporter | Potency, µM (doses to about 37.8 µM), inactives show top-dose activity change, negative = inhibition, usual class: inhibitors | 1.8% of 300,000 active; calls by dose curve; tested in HEK293 cells; also: potency is read from the fitted curve at half-maximal effect
Vaccinia mCherry = inhibitors of vaccinia virus infection (mCherry reporter signal); Vaccinia virus mCherry reporter infection, fluorescence; Potency, µM (series often up to 36.5 µM), inactives show at the highest dose activity change, negative = inhibition, hits mostly inhibitors; 0.63% of 310,000 active; AID 720579; calls by dose curve; tested in A549 cells; also: potency is read from the fitted curve at half-maximal effect; nearly all actives have a fitted effect of over 35% in size
An asterisk follows results filed as active; i = inactive; ? = inconclusive; . = no result given; ! = not confirmed by another sample; [ ] = remark or other dose. % is scaled to controls: 0 for no effect and ±100 for the full control effect.

SMILES | VACV Venus inh | LASV entry inh | HCMV inh | HCV inhibitor | Marburg entry inh | Vaccinia mCherry
Cc1ccccc1OCc1nnc(SCC(=O)Nc2ccc3c(c2)OCO3)n1C | . | -2.2% | 19.4 | -9.7% | 0.1% | .
CCC(=O)N1CCc2cc(Br)cc(S(=O)(=O)CCC(=O)NCCc3ccccc3Cl)c21 | -10.6% | 3.4%[46.1 µM] | -8.0 | . | 27.9%[46.1 µM] | -10.2%
O=C(CC1C[C@H](C(=O)N2CCCCC2)[C@@]2(CCc3ccccc3)c3[nH]c4ccccc4c3CCN2C1=O)NCCc1ccccn1 (stereo not given in full) | ? | . | -26.1 | -7.4%[8.37 µM] | . | 10µM*
CCC(=O)OCc1cc(=O)n2nc(C3CC3)sc2n1 | -9.1% | 7.8%[46.1 µM] | 6.6 | . | . | -13.5%
O=C(CCn1ccc2cc(S(=O)(=O)N3CCCC3)ccc21)NCc1cccc(Br)c1 | -9.5% | ? | -11.2 | . | . | -11.3%
N#Cc1ccc(/C=C\c2nccc3c2[nH]c2ccccc23)cc1 | -9.8% | 15.3% | -76.5* | ? | ? | -5.9%
Cc1cc(=O)[nH]c2nnc(SCc3ccccc3F)n12 | -15.5% | -12.8%[46.1 µM] | 2.9 | . | . | i
COc1ccc(NC(=O)CN(C)C(=O)c2cccc(S(=O)(=O)N3CCN(Cc4ccccc4)CC3)c2)cc1 | -17.0% | ? | . | ? | ? | -3.0%
CC(C)Cn1c(N)c(C(=O)COC(=O)c2cccc(Cl)c2)c(=O)n(C)c1=O | -12.9% | ? | -1.2 | 2.24µM* | ? | -19.0%
CNC(=O)c1c(NC(=O)c2ccc(S(=O)(=O)N(C)c3ccccc3)cc2)sc2c1CCN(C(C)C)C2 | . | . | 0.5 | 11.2µM* | . | .
Cc1onc(-c2c(Cl)cccc2Cl)c1C(=O)N[C@@H]1C(=O)N2[C@@H]1SC(C)(C)[C@@H]2C(=O)O | -13.7% | . | 42.4 | 0.501µM*! | . | -5.5%
Clc1ccc(N=NN2CCOCC2)cc1 | -10.9% | 2.2% | 6.6 | 4.7% | 2.3%[46.1 µM] | -5.3%
CC(C)N(c1ccccc1)c1ccc(NC(=S)NCCN(C)C)cc1 | -5.0% | ? | -26.0 | ? | 11.2µM* | -7.5%
Cc1ccc(NC(=O)CN2C(=O)NC(Cc3c[nH]c4ccccc34)C2=O)cc1S(=O)(=O)N1CCCCC1 (stereo not given) | -28.5% | -5.3% | -7.8 | 11.2µM* | ? | ?
CC(=O)c1ccc(Oc2nc(C)nc3c2oc2ccccc23)cc1 | ? | -14.5%[46.1 µM] | -35.7 | . | . | ?
O=C(O)CSc1nnc(-c2ccc3c(c2)OCO3)o1 | -9.0% | -17.3% | 36.4 | 21.4% | -8.2% | i
COC(=O)c1ccc(NCc2c(O)ccc(O)c2Br)cc1Cl | 3.3% | -16.5% | -28.0 | 11.2µM* | ? | -17.6%
COc1ccc(CCn2c(C)cc(C(=O)CSc3nnnn3-c3ccccc3)c2C)cc1 | . | 13.3% | -70.0* | -19.9% | ? | .
O=C(N/N=C/c1ccncc1)c1cc(Br)ccc1OCc1ccccc1 | -11.3% | 0.3% | -22.3 | 8.91µM* | ? | i
CCOc1ccc(-c2cc(C(=O)N/N=C(\C)c3cccnc3)c3ccccc3n2)c(OCC)c1 | 5.2% | ? | -35.7 | ? | 3.98µM* | -3.2%
COC(=O)C1=C(C)N(Cc2cccc(C(F)(F)F)c2)C(=NCc2ccc(C(F)(F)F)cc2)NC1c1ccc(C(F)(F)F)cc1 (stereo not given) | . | . | -100.7* | . | . | .
Cc1nn(-c2ccccc2)c2sc(C(=O)Nc3cccc(O)c3)cc12 | -22.8% | ? | -30.8 | . | -44.2%[46.1 µM] | ?
CCCCC(=O)Nc1nc(-c2ccc(S(=O)(=O)N3CCOCC3)cc2)cs1 | -18.8% | ? | -90.0* | ? | -25.1% | -1.1%
CCN(CC)c1ccc(/C=C2\SC(=O)N(C(C)C)C2=O)o1 | 40.5% | ? | . | 10µM* | 11.2µM* | i
CCn1c(SCC(=O)N/N=C/c2ccc(OC)c(OC)c2)nc2ccccc21 | -15.5% | -14.5% | 11.3 | -10.9% | -15.8% | i
SMILES | VACV Venus inh | LASV entry inh | HCMV inh | HCV inhibitor | Marburg entry inh | Vaccinia mCherry
Cn1c(=O)oc2cc(S(=O)(=O)N3CCCC(C(=O)NCc4ccc(F)cc4)C3)ccc21 (stereo not given) | -14.2% | 3.4%[46.1 µM] | -23.9 | . | -2.7%[46.1 µM] | -12.3%
Cn1c(=O)c2ncn(CC(=O)Nc3cccc(-c4nc5ccccc5s4)c3)c2n(C)c1=O | -5.6% | ? | 10.6 | 10µM* | ? | i
Cc1cccc(CNC(=O)c2sc(=O)n(Cc3ccc(S(C)(=O)=O)cc3)c2C)c1 | -4.1% | . | -68.7* | . | . | -4.7%
O=C(NCCc1ccc(Cl)cc1)C(=O)NCC(c1cccs1)S(=O)(=O)c1cccs1 (stereo not given) | ? | ? | -1.6 | . | . | -4.1%
Cc1ccc(Nc2ccc(N3CCN(C(=O)c4ccc([N+](=O)[O-])cc4Cl)CC3)nn2)cc1 | -23.4% | ? | -36.2 | . | . | -30.2%
COc1ccccc1OCc1ccc(C(=O)Nc2ccccc2)cc1 | . | . | -39.3 | ? | . | .
CC1=C2CCC[C@]3(C)CCOC23C=CC1=O (stereo not given in full) | . | . | -0.7 | . | . | .
COc1cc2ccccc2cc1C(=O)N(CCN(C)C)c1nc2c(OC)ccc(OC)c2s1 | ? | ? | -36.3 | ? | ? | -22.5%
CCCCC(CC)COC(=O)c1ccc(N(C)C)cc1 (stereo not given) | -17.3% | . | -18.4 | ? | . | -7.0%
NC(=O)c1ccc(NC(=O)COC(=O)C2(c3ccccc3F)CCCC2)cc1 | . | . | 91.4 | -19.8% | . | .
COc1ccc(NC(=O)Cn2c(=O)n(-c3ccc(C)c(C)c3)c(=O)c3c(C)c(C)sc32)cc1 | -17.9% | -3.5%[46.1 µM] | -16.3 | . | 3.8%[46.1 µM] | -19.5%
Cc1ccc(C(=O)NC(=S)Nc2ccc(N3CCN(C(=O)c4ccco4)CC3)cc2)cc1 | -29.6% | -6.4% | ? | 11.2µM* | 8.8% | -19.8%
O=C1COCc2ccc(-c3ccc(Cl)cc3)cc2N1CCN1CCOCC1 | . | . | -8.7 | . | . | .
[N-]=[N+]=NC1C[C@H](n2ccc(=O)[nH]c2=O)O[C@@H]1CO (stereo not given in full) | -7.1% | -9.5% | -65.8* | 2.6%[8.37 µM] | -2.8% | -9.6%
Cc1ccc(S(=O)(=O)N2CCCCC2)cc1C(=O)OCC(=O)N1c2ccccc2NC(=O)C1(C)C | -2.2% | 12.6%[46.1 µM] | -16.9 | 11.2µM* | ? | -12.1%
O=C(/C=C/c1ccccc1Cl)Nc1cccc(O)c1 | . | . | 28.1 | -9.8% | . | .
Cn1ncc(Cl)c1C(=O)NCc1ccc(Cl)cc1 | -16.2% | -14.7% | -71.9* | ? | -14.5% | -26.2%
COc1ccccc1N1CCN(C(c2cc3ccc(C)cc3[nH]c2=O)c2nnnn2C2CCCC2)CC1 (stereo not given) | . | -8.8% | 7.4 | -5.9% | 13µM* | .
COc1ccc(C(C(=O)NC2CCCCC2)N(C(=O)CCl)c2ccc(Cl)cc2)cc1 (stereo not given) | -26.1% | ? | -101.3* | 0.562µM* | ? | -10.5%
Cc1cc(C)c(NS(=O)(=O)c2ccc(-c3cnc(C4CC4)o3)cc2)c(C)c1 | -29.7% | ? | -91.9* | . | . | -28.9%
CC(C)(C)N(NC(=O)Nc1ccc(F)cc1)C(=O)c1ccccc1 | -22.1% | 0.2% | 15.5 | -0.5% | -7.2% | i
CC(=O)Nc1ccc(NC(=O)C2CCC(N3C(=O)C4C5C=CC(C6CC56)C4C3=O)CC2)cc1 (stereo not given) | . | . | 14.7 | ? | . | .
CCc1nc2ccc(C(=O)NCCc3ccccn3)cn2c1N(C)Cc1ccc(N(C)C)cc1 | -4.2% | . | -5.3 | . | . | 42.2%
